The record followed here is ChEMBL document CHEMBL2218924, “A broad activity screen in support of a chemogenomic map for kinase signalling research and drug discovery” (Biochem J, 2013).

Ribosomal protein S6 kinase alpha-6 (Homo sapiens), sequence (Q9UK32 whole entry): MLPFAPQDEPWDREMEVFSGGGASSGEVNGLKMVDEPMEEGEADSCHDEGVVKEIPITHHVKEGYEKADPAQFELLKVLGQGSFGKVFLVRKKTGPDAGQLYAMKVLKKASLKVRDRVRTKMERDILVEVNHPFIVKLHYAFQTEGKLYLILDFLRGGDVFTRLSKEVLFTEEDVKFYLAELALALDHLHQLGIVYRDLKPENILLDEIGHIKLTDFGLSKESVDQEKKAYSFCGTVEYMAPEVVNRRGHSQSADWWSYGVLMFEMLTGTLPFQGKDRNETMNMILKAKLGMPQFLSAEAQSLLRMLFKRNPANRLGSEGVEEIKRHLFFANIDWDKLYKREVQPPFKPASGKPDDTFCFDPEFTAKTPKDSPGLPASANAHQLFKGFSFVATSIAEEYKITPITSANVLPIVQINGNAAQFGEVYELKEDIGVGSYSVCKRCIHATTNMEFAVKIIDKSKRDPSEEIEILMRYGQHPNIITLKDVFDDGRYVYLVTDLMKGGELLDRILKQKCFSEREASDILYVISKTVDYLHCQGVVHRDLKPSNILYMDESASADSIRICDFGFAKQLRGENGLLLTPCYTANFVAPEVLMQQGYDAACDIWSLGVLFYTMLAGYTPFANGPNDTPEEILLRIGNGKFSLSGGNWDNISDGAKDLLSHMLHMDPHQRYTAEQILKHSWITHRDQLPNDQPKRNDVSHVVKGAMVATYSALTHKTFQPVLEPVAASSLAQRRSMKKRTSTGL
Mitogen-activated protein kinase 14 (Homo sapiens), sequence (Q16539 whole entry): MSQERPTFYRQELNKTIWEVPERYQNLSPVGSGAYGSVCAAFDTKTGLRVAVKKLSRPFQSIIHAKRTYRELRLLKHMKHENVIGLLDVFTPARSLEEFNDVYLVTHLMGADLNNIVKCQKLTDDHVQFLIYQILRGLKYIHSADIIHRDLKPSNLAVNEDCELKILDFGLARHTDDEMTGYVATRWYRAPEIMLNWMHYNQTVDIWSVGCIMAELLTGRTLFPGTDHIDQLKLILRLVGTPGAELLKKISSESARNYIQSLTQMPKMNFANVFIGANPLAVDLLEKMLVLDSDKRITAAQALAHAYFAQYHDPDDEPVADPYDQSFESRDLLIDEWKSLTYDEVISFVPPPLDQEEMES

One experiment concerns the target Ribosomal protein S6 kinase alpha-6 (Homo sapiens) (UniProt Q9UK32). Particulars: at 10 µM.
For `O=C1NC(=O)/C(=C\c2ccc3nccnc3c2)S1`, the residual activity came out at 99%.

For `Cc1nc2cc3nc(-c4cccs4)cnc3cc2n1C`, the residual activity stood at 84%.

Consider `c1ccc2c(-c3ccncc3)c[nH]c2c1`, for which the residual activity came out at 107%.

`COc1cc2ncnc(Nc3ccc(O)c(Br)c3)c2cc1OC`: the residual activity is 18%.

For `CCC(=O)Nc1ccc2ncnc(Nc3cccc(Br)c3)c2c1`, the residual activity was found to be 82%.

For `Cn1cnc2cc3c(Nc4cccc(Br)c4)ncnc3cc21`, the residual activity came out at 68%.

On to `Cc1cc(Nc2nc(-c3ccccc3)nc3ccccc23)n[nH]1`, for which the residual activity was 8%.

Regarding `O=C1Nc2cc(Br)ccc2/C1=C1/Nc2ccccc2/C1=N\O`, the residual activity was 24%.

For `CCN(CC)CCCCN1c2ccccc2Oc2ccc(Cl)cc21`, the residual activity amounted to 104%.

Take `Cn1nc2c3c(cccc31)C(=O)c1ccccc1-2`: the residual activity came to 67%.

In the case of `COc1cc2ncnc(Nc3ccc(NC(=O)c4ccccc4)cc3)c2cc1OC`, the residual activity stood at 109%.

Take `Nc1nc(Nc2ccc(S(N)(=O)=O)cc2)nn1C(=S)Nc1c(F)cccc1F`: the residual activity is -2%.

With `CN(C)CCCn1cc(C2=C(c3c[nH]c4ccccc34)C(=O)NC2=O)c2ccccc21`, the residual activity was determined as 3%.

With `COc1cc2ncc(-c3ccccc3)nc2cc1OC`, the residual activity worked out at 94%.

As to `Cc1cncc2cccc(S(=O)(=O)N3CCCN(C(=O)CN)C[C@H]3C)c12`, the residual activity worked out at 66%.

`C[C@@H](N)[C@H]1CC[C@H](C(=O)Nc2ccncc2)CC1`: the residual activity came out at 60%.

With `CC(=O)c1ccc(N2CCOCC2)cc1O`, the residual activity is 102%.

Turning to `COc1ccc(C(=O)Nc2sc3c(c2C(N)=O)CCCC3)cc1OC`, the residual activity was 99%.

Take `CCN(CC)C(=O)c1ccc(Nc2nc(OCC3CCCCC3)c3nc[nH]c3n2)cc1`: the residual activity is 7%.

With `Cc1ccc(NC2=CC(=O)c3sc(C)nc3C2=O)cc1`, the residual activity was determined as 111%.

`COc1cc2ncnc(N3CCN(C(=O)Nc4ccc(Oc5ccccc5)cc4)CC3)c2cc1OC`: the residual activity is 111%.

Regarding `Nc1n[nH]c2nnc(-c3c(-c4ccccc4)nn4ccccc34)cc12`, the residual activity is 88%.

`O=C1Nc2ccccc2/C1=C1/Nc2ccccc2/C1=N\OCCC(O)CO` (stereo unspecified): the residual activity worked out at 7%.

On to `Ic1cccc(CSc2nnc(-c3ccncc3)o2)c1`, for which the residual activity stood at 100%.

With `O=c1cc(-c2cccc3c2Sc2ccccc2S3)oc(N2CCOCC2)c1`, the residual activity is 87%.

Take `COc1ccc(CNc2nc(N(CCO)CCO)nc3c2ncn3C(C)C)cc1`: the residual activity amounted to 56%.

As to `COc1cccc(-c2cc(=O)c3ccccc3o2)c1N`, the residual activity was found to be 133%.

On to `NC(=O)c1ccc2[nH]c(-c3ccc(Oc4ccc(Cl)cc4)cc3)nc2c1`, for which the residual activity was 29%.

For the compound `CNc1cc2c(Nc3cccc(Br)c3)ncnc2cn1`, the residual activity came out at 74%.

On to `O=C(Nc1cccc(Nc2cc(Nc3cccc(C(F)(F)F)c3)ncn2)c1)C1CC1`, for which the residual activity is 99%.

With `Cc1nc(-c2ccccc2)c(-c2ccncc2)o1`, the residual activity stood at 117%.

Another experiment has as its target Mitogen-activated protein kinase 14 (Homo sapiens) (UniProt Q16539). Particulars: at 1 µM.
Turning to `O=C1NC(=O)/C(=C\c2ccc3nccnc3c2)S1`, the residual activity worked out at 82%.

As to `Cc1nc2cc3nc(-c4cccs4)cnc3cc2n1C`, the residual activity worked out at 114%.

As to `c1ccc2c(-c3ccncc3)c[nH]c2c1`, the residual activity is 77%.

Turning to `COc1cc2ncnc(Nc3ccc(O)c(Br)c3)c2cc1OC`, the residual activity was determined as 51%.

Turning to `CCC(=O)Nc1ccc2ncnc(Nc3cccc(Br)c3)c2c1`, the residual activity worked out at 78%.

As to `Cn1cnc2cc3c(Nc4cccc(Br)c4)ncnc3cc21`, the residual activity came to 64%.

As for `O=C1Nc2cc(Br)ccc2/C1=C1/Nc2ccccc2/C1=N\O`, the residual activity was 85%.

Regarding `CCN(CC)CCCCN1c2ccccc2Oc2ccc(Cl)cc21`, the residual activity was found to be 93%.

On to `Cn1nc2c3c(cccc31)C(=O)c1ccccc1-2`, for which the residual activity turned out to be 91%.

Consider `Nc1nc(Nc2ccc(S(N)(=O)=O)cc2)nn1C(=S)Nc1c(F)cccc1F`, for which the residual activity was determined as 88%.

In the case of `Cc1cccc(-c2[nH]c(C(C)(C)C)nc2-c2ccc3c(c2)OCO3)n1`, the residual activity stood at 49%.

As to `CN(C)CCCn1cc(C2=C(c3c[nH]c4ccccc34)C(=O)NC2=O)c2ccccc21`, the residual activity is 109%.

As to `N#CC(C#N)=C(N)/C(C#N)=C/c1ccc(O)cc1`, the residual activity was 78%.

For `COc1cc2ncc(-c3ccccc3)nc2cc1OC`, the residual activity stood at 92%.

Turning to `Cc1cncc2cccc(S(=O)(=O)N3CCCN(C(=O)CN)C[C@H]3C)c12`, the residual activity came out at 74%.

Take `C[C@@H](N)[C@H]1CC[C@H](C(=O)Nc2ccncc2)CC1`: the residual activity stood at 106%.

Consider `COc1ccc(C(=O)Nc2sc3c(c2C(N)=O)CCCC3)cc1OC`, for which the residual activity was 93%.

As for `Cc1ccc(NC2=CC(=O)c3sc(C)nc3C2=O)cc1`, the residual activity was 97%.

For the compound `COc1cc2ncnc(N3CCN(C(=O)Nc4ccc(Oc5ccccc5)cc4)CC3)c2cc1OC`, the residual activity turned out to be 78%.

As for `Nc1n[nH]c2nnc(-c3c(-c4ccccc4)nn4ccccc34)cc12`, the residual activity amounted to 78%.

Consider `Ic1cccc(CSc2nnc(-c3ccncc3)o2)c1`, for which the residual activity is 90%.

For the compound `O=c1cc(-c2cccc3c2Sc2ccccc2S3)oc(N2CCOCC2)c1`, the residual activity turned out to be 103%.

For the compound `COc1ccc(CNc2nc(N(CCO)CCO)nc3c2ncn3C(C)C)cc1`, the residual activity is 96%.

As to `COc1cccc(-c2cc(=O)c3ccccc3o2)c1N`, the residual activity came to 86%.

`NC(=O)c1ccc2[nH]c(-c3ccc(Oc4ccc(Cl)cc4)cc3)nc2c1`: the residual activity was 90%.

Take `CNc1cc2c(Nc3cccc(Br)c3)ncnc2cn1`: the residual activity amounted to 83%.

Regarding `c1ccc(-c2n[nH]cc2-c2ccnc3ccccc23)nc1`, the residual activity was determined as 49%.

Regarding `O=C(Nc1cccc(Nc2cc(Nc3cccc(C(F)(F)F)c3)ncn2)c1)C1CC1`, the residual activity was 80%.

`Cc1nc(-c2ccccc2)c(-c2ccncc2)o1`: the residual activity turned out to be 57%.

Turning to `c1ccc(-c2n[nH]c3c2oc2ccccc23)cc1`, the residual activity stood at 93%.
